# Measured values: PubChem BioAssay AID1224852 (National Center for Advancing Translational Sciences (NCATS), 2016)
# Results filed as inconclusive are left out. A number with no mark means an inactive call. The call rests on the fitted dose curve; in most records, active means well fitted curve in the direction sought with a large enough effect (not every such curve was filed as active); inconclusive means small, poorly fitted or top-dose-only effect, or effect the other way, or another doubt; inactive means no such curve, though single readings can be large or run the other way.
# Assay: Cell viability assay for measurement of the protective activity of small molecules against cell death caused by Zika virus infection in human neural progenitor cells (hNPCs);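 further: 0% = ZIKV-infected cells without compound and 100% = uninfected cells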
# Settings: hNPC ZIKV-induced death protection, ATP luminescence, 72 h; series mostly up to 46.1 µM; protection, negative = more death: at the top concentration
# In short: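 Luminescent ATP content after 72 h ZIKV infection (2 FFU/cell) of hNPCs, compounds added 1 h before virus. Protection expressed as percent inhibition of the infection-induced drop in cell viability.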
row,SMILES,"protection, negative = more death"
1,O=C(Nc1ncc([N+](=O)[O-])s1)c1cccs1,-40.1%
2,CN(C)CCCSc1ccccc1NC(=O)/C=C/c1ccccc1,8.23%
3,CC(C(=O)O)c1ccc(C(=O)c2cccs2)cc1 (stereo not drawn),2.89%
4,O=C(C=CC=Cc1ccc2c(c1)OCO2)N1CCCCC1,-34.5%
5,Cc1ccc2c(n1)Oc1ccc(C(C)C(=O)OCC(=O)N(C)C)cc1C2 (stereo not drawn),-34.7%
6,O=C(OCc1ccccc1)c1ccc(O)cc1,7.45%
7,N#CC1(c2ccc(NC(=O)c3cccnc3NCc3ccncc3)cc2)CCCC1,-13.3%
8,O=c1c(-c2ccc(O)cc2)coc2cc(OC3O[C@H](CO)[C@H](O)[C@H](O)[C@H]3O)cc(O)c12 (stereo partly drawn),-70.7%
9,CCCS(=O)c1ccc2nc(NC(=O)OC)[nH]c2c1 (stereo not drawn),-43.9%
10,Cc1c(C(=O)O)c(O)cc2c1C(=O)c1c(O)c([C@@H]3O[C@H](CO)[C@@H](O)[C@H](O)[C@H]3O)c(O)c(O)c1C2=O,-7.65%
11,O=C(/C=C/c1ccc(O)cc1)c1ccc(O)cc1O,-43.6%
12,c1ccc(CCNc2nc(-c3ccccc3)cs2)cc1,-7.96%
13,O=C(Oc1ccccc1)c1cccc(C(=O)Oc2ccccc2)c1,-16.5% [at 96.3 µM]
14,COc1cc(NC(C)CCCN)c2ncccc2c1 (stereo not drawn),-55.6%
15,O=C(CS)Nc1ccccc1,-49.6%
16,CNC1[C@H](O)C(O[C@@H]2C(O)C(O[C@H]3O[C@H]([C@@H](C)NC)CC[C@H]3N)[C@@H](N)C[C@H]2N)OC[C@]1(C)O (stereo partly drawn),4.9%
17,O=C1C(Cl)=C(NCCN2CCOCC2)C(=O)c2ncccc21,-79.3%

row,SMILES,"protection, negative = more death"
1,COc1cc2nc(N3CCN(C(=O)C4CCCO4)CC3)nc(N)c2cc1OC (stereo not drawn),5.27%
2,Nc1c(S(=O)(=O)O)cc(Nc2ccc(Nc3nc(Cl)nc(Nc4ccc(S(=O)(=O)O)cc4)n3)c(S(=O)(=O)O)c2)c2c1C(=O)c1ccccc1C2=O,-33.4%
3,COc1cccc(-c2ccc(NC(=O)C3=C(C(=O)O)CCC3)c(F)c2)c1,-16.9%
4,Nc1ccc(-c2ccc3ccccc3n2)cc1,-48.7%
5,CC(C)(C)OC(=O)CN(Cc1ccc(Cl)cc1)Cc1ccc([N+](=O)[O-])s1,-60.6% [at 88.3 µM]
6,COc1cc2nc(-c3ccc(N4CCN(C)CC4)cc3)nc(NCCN3CCOCC3)c2cc1OC,-80.9%
7,O=C1C[C@@H](c2ccc(O)cc2)Oc2cc(O)cc(O)c21,-22.1%
8,CC(C)OC(=O)CCCC=CC[C@@H]1[C@H](C=C[C@@H](O)COc2cccc(C(F)(F)F)c2)[C@H](O)C[C@@H]1O,-31%
9,Cc1nc(-c2ccc(OCC(C)C)c(C#N)c2)sc1C(=O)O,-46.3%
10,Cc1ccc(C(=O)c2ccc(CC(=O)O)n2C)cc1,-31.2%
11,CC(=O)Oc1ccccc1C(=O)Nc1ncc([N+](=O)[O-])s1,-68.9% [at 88.3 µM]
12,O=C1c2ccccc2C(=O)c2c(NCCc3ccc(O)cc3)ccc(NCCc3ccc(O)cc3)c21,-66.2%
13,CCN1CCC(n2cc(CNc3cc(Cl)c4ncc(C#N)c(Nc5ccc(F)c(Cl)c5)c4c3)nn2)CC1,-77.7%
14,CC(=O)Nc1ccc([C@H](C)C(=O)Nc2ncc(C(C)C)s2)cc1,-64.6%
15,CN1CCN(c2cc3c(nn2)Oc2ccccc2N3C)CC1,8.35% [at 23.8 µM]
16,Clc1ccccc1-c1nc(-c2ccncc2)no1,-34%
